Measured values from PubChem BioAssay AID651917 (Southern Research Specialized Biocontainment Screening …, 2012).
Results with a measured potency or affinity are listed apart. Values without a mark were called inactive. How the calls were made is not given here.

Assay: VEEV TC-83 cytopathic effect inhibitors, confirmation, cell-based, TC-83 strain, set 8 (AID 651917)
Conditions: VEEV TC-83 infected cells; series mostly up to 25 µM; inhibition: at the top concentration

In order of falling “inhibition” value:
1. CN(C)c1ccc(-n2c(CN3CCNCC3)nc3ccc([N+](=O)[O-])cc3c2=O)cc1  46.6%
2. CCN1CCN(Cc2nc3ccc(-c4cccnc4)cc3c(=O)n2-c2ccccc2)CC1  7.6%
3. CCN1CCN(CC2Nc3ccc([N+](=O)[O-])cc3C(=O)N2c2ccccc2F)CC1 (stereo not drawn)  7.2%
4. O=c1nc(Nc2ccccc2OCc2ccccc2)sc2ncccc12  6.97%
5. COc1ccccc1-n1c(CN2CCNCC2)nc2ccc([N+](=O)[O-])cc2c1=O  5.2%
6. CCN1CCN(c2nc3ccc([N+](=O)[O-])cc3c(=O)n2-c2ccccc2)CC1  4.2%
7. CN(C)c1cccc(-n2c(CN3CCNCC3)nc3ccc([N+](=O)[O-])cc3c2=O)c1  2.5%
8. CCN1CCN(Cc2nc3ccc(S(=O)(=O)O)cc3c(=O)n2-c2ccccc2)CC1  -0.9%
9. O=c1nc(Nc2ccc(OCc3ccccc3)cc2)sc2ncc([N+](=O)[O-])cc12  -1.13%
10. Cc1cccc(C)c1Nc1nc(=O)c2cccnc2s1  -1.13%
11. O=c1nc(Nc2ccc(F)cc2)sc2ncccc12  -1.5%
12. CCN1CCN(Cc2nc3ncccc3c(=O)n2-c2ccccc2)CC1  -1.77%
13. O=c1nc(N2CCN(Cc3ccccc3)CC2)sc2ncccc12  -2.53%
14. CCN1CCN(Cc2nc3c([N+](=O)[O-])cccc3c(=O)n2-c2ccccc2)CC1  -3.57%
15. CCN1CCN(Cc2nc3ccc(C(=O)O)cc3c(=O)n2-c2ccccc2)CC1  -5.4%
16. O=c1nc(NC2CCNCC2)sc2ncccc12  -6.83%

In order of falling “inhibition” value:
1. CCN1CCN(Cc2nc3ccc([N+](=O)[O-])cc3c(=O)n2C)CC1  2.33% [at 50 µM]
2. CCN1CCN(Cc2nc3ccc(-c4nn[nH]n4)cc3c(=O)n2-c2ccccc2)CC1  -1.1% [at 50 µM]
3. O=C1CN(Cc2nc3ccc([N+](=O)[O-])cc3c(=O)n2-c2ccccc2F)CCN1  -1.4% [at 50 µM]
4. CCN(CC)c1nc(=O)c2cccnc2s1  -1.73% [at 50 µM]
5. CCN1CCN(Cc2nc3ccc([N+](=O)[O-])cc3c(=O)n2Cc2ccccc2)CC1  -2% [at 50 µM]
6. COc1ccc(Nc2nc(=O)c3cccnc3s2)cc1  -2.13% [at 50 µM]
7. O=c1nc(Nc2ccc(CCc3ccccc3)cc2)sc2ncccc12  -2.33% [at 50 µM]
